These results are taken from PubChem BioAssay (NCATS).

Experiment in all cases: Cytotoxic Profiling of Annotated Libraries Using Quantitative High-Throughput Screening (AID 1296008); also: nearly all actives have a fitted effect of over 60% in size
Holding throughout (settings): Five cell lines viability, CellTiter-Glo ATP luminescence, 48-72 h; max response: hits give low values
(In general: ATP-based viability assays read luminescence as a measure of living cells.)

The subject of assay [1] is CRL-7250. The procedure, abridged: (§1)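 Compounds were pin-transferred onto cells and incubated 48 or 72 hr at 37 degree Celsius, 95% humidity. CellTiter-Glo was added, plates sat 10 min at room temperature, then ATP-coupled luminescence was imaged as the viability read-out.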
The test system of assay [2] is HEK293. The essentials: as §1
For assay [3], the system named is HaCat. The essentials:
as §1

Assay [4] deals with KB-3-1. The procedure, abridged:
as §1

Assay [5] deals with NIH3T3. The essentials: as §1

Records with an inconclusive call do not appear. Unmarked numbers belong to inactive results. Calls of active or inactive are those of the source. Calls follow the shape of the dose curve; as a rule, active = well fitted inhibition curve with a large enough effect; inconclusive = small, poorly fitted or top-dose-only effect; inactive = flat fitted curve, though single readings scatter.
% is scaled to controls: 0 for no effect and ±100 for the full control effect; potency is read from the fitted curve at half-maximal effect.

Turning to `O=C(O)c1cccc(CN2C(=O)/C(=C(\c3ccccc3)c3ccc(Cl)cc3)c3ccccc32)c1`, the max response in assay [1] was 3.11%; in assay [2], -10.4%; in assay [4], 5.03%; in assay [5], -3.22%. Moreover, in assay [3], the compound was called inactive.
`CC1(C)CC[C@]2(C(=O)O)CC[C@]3(C)C(=CCC4[C@@]5(C)CC[C@H](O[C@H]6O[C@H](C(=O)O)[C@@H](O)[C@H](O[C@@H]7O[C@H](CO)[C@H](O)[C@H](O)[C@H]7O)[C@H]6O)C(C)(C)C5CC[C@]43C)[C@@H]2C1` (stereo not given in full): the result in assay [1] and in assay [2] was inactive. The max response in assay [3] is 3.39%; in assay [4], 4.97%; in assay [5], -6.78%.
Take `CC/C=C\C(O)C(O)C1=C(C)C(=O)C2(O1)C(=O)NC(OC)(C(=O)c1ccccc1)C2O` (stereo not given): the call in assay [1] and in assay [3] was inactive. The max response in assay [2] is -0.178%; in assay [4], 7.12%; in assay [5] it was -1.62%.
In the case of `Cc1occc(=O)c1O[C@@H]1O[C@H](COC(=O)CC(C)(O)CC(=O)O)[C@@H](O)[C@H](O)[C@H]1O` (stereo not given in full), the call in assay [1], in assay [3], in assay [4] and in assay [5] was inactive. The max response in assay [2] was -5.53%.
Regarding `CC(=O)C1CCC(=O)N1Cc1ccccc1` (stereo not given), the outcome in assay [1] and in assay [3] was inactive. Moreover, the max response was -9.27% in assay [2], -4.66% in assay [4] and 3.14% in assay [5].
For the compound `CC(CC12CCCN1C(=O)C1CCCN1C2=O)OC(N)=O` (stereo not given), the result in assay [1] and in assay [3] was inactive. Also, the figures for the max response in assay [2], in assay [4] and in assay [5] were 2.01%, 4.48% and 4.31%, respectively.
In the case of `COCCCc1sc(-c2ccccc2)nc1C(=O)Nc1ccccc1-c1nc2cc(CN3CCCC3)cnc2s1`, the compound was classed as inactive in assay [1], in assay [3], in assay [4] and in assay [5]. Besides, the max response in assay [2] was -7.81%.
For the compound `CC1(C)CC[C@]2(C(=O)O[C@@H]3O[C@H](CO[C@@H]4O[C@H](CO)[C@@H](O)[C@H](O)[C@H]4O)[C@@H](O)[C@H](O[C@@H]4O[C@H](CO)[C@@H](O)[C@H](O)[C@H]4O)[C@H]3O)CC[C@]3(C)C(=CCC4[C@@]5(C)CC[C@H](O[C@@H]6OC[C@@H](O)[C@H](O)[C@H]6O)[C@@](C)(C(=O)O)C5CC[C@]43C)[C@@H]2C1` (stereo not given in full), the compound was classed as inactive in assay [1], in assay [4] and in assay [5]. For the same compound, the max response is -19.5% in assay [2] and -27.8% in assay [3].
`COCCN1CCC(C(=O)NO)(S(=O)(=O)c2ccc(Oc3ccc(OC(F)(F)F)cc3)cc2)CC1`: the max response is -0.582% in assay [1] and -3.44% in assay [2]. The result in assay [3], in assay [4] and in assay [5] was inactive.
For `CCOc1ccc(-c2cc(NC(=O)c3c(F)cccc3F)c(C(=O)O)s2)cc1`, the max response was -4.12% in assay [1], 1.07% in assay [2], -17.4% in assay [4] and -24.8% in assay [5]. Also, the compound was called inactive in assay [3].
For the compound `COC(=O)C[C@@H]1C(C(=O)O)=CO[C@@H](O[C@@H]2O[C@H](CO)[C@@H](O)[C@H](O)[C@H]2O)/C1=C\COC(=O)/C=C/c1ccc(O)c(OC)c1`, the max response is 2.29% in assay [1], -2.42% in assay [2] and -1.38% in assay [3]. The outcome in assay [4] and in assay [5] was inactive.
In the case of `O=C(O)CC1(O)C(=O)Nc2ccccc21` (stereo not given), the outcome in assay [1] and in assay [2] was inactive. Besides, the max response in assay [3] was -2.76%; in assay [4] it was 6.03%; in assay [5], 3.37%.
For the compound `C[C@@H](c1ccccc1)N(C(N)=NC#N)c1cccc2ncccc12`, the result in assay [1], in assay [3] and in assay [4] was inactive. The max response was 0.131% in assay [2] and 3.53% in assay [5].
As for `COc1ccccc1N1CCN(CCCCNC(=O)c2ccc(-c3cscn3)cc2)CC1`, the max response in assay [1] was -3.11%; in assay [4] it was -12.5%; in assay [5], 1.48%. Besides, the Potency in assay [2] is 20.6 µM (active). Moreover, the compound was classed as inactive in assay [3].
